Tests used:
Assay in all cases: DAPPL (digital affinity profiling via proximity ligation, sequencing); 10 mM Tris-HCl pH 7.5, 50 mM NaCl, 1 mM DTT, 4% glycerol, room temperature, 30 min; GST-TFs on glutathione beads, 16-mer random dsDNA library, 0.1% formaldehyde crosslink after washing; high values mean tight binding
FLI1 = biological target: T1, FLI1 (Homo sapiens, UniProt Q01543 1-452); settings: protein: recombinant; tags: N-terminal GST; dsDNA, one strand shown
T1 sequence: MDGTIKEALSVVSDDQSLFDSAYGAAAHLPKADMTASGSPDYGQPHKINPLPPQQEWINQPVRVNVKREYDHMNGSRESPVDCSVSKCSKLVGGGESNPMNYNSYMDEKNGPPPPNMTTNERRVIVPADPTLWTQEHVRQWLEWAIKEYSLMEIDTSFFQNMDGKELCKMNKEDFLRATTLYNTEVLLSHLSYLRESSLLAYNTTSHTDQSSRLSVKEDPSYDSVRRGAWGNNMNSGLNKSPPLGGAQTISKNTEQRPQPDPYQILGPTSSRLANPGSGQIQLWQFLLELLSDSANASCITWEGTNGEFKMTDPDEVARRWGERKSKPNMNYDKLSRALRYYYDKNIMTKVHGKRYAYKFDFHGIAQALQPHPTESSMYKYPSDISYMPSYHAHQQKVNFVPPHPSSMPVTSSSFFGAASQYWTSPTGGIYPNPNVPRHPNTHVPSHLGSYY
Summary of the method: (§1)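 A tag-only sample was pooled with DNA-barcoded human transcription factors that had been expressed in yeast as GST fusions and captured on glutathione beads. The pools were incubated for 30 min at room temperature with 200 nmole of a random double-stranded 16-mer DNA library in Tris/NaCl/DTT/glycerol buffer, then washed, crosslinked with 0.1% formaldehyde, proximity-ligated (BsaI/T4 ligase, 1 h, 37 °C), PCR-amplified and sequenced on an Illumina NextSeq500. Binding signal is each hexamer's read frequency for a factor divided by its frequency for the tag-only sample.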

ELK1 = biological target: T2, ELK1 (Homo sapiens, UniProt P19419 1-428); settings: protein: recombinant; tags: N-terminal GST; dsDNA, one strand shown
T2 sequence: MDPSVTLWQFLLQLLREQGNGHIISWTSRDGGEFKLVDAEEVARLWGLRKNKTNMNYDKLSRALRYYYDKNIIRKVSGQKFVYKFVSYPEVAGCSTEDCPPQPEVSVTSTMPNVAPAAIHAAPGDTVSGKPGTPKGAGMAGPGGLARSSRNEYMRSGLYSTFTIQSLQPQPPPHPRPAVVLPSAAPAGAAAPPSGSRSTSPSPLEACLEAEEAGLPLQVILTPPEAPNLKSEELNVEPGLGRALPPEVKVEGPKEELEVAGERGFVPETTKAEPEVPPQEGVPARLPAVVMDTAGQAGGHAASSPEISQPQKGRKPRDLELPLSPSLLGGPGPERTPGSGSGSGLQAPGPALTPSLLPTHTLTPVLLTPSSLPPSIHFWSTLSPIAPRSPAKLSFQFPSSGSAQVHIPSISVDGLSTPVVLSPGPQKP
Summary of the method: as §1

GABPA = biological target: T3, GABPA (Homo sapiens, UniProt Q06546 1-454); settings: protein: recombinant; tags: N-terminal GST; dsDNA, one strand shown
T3 sequence: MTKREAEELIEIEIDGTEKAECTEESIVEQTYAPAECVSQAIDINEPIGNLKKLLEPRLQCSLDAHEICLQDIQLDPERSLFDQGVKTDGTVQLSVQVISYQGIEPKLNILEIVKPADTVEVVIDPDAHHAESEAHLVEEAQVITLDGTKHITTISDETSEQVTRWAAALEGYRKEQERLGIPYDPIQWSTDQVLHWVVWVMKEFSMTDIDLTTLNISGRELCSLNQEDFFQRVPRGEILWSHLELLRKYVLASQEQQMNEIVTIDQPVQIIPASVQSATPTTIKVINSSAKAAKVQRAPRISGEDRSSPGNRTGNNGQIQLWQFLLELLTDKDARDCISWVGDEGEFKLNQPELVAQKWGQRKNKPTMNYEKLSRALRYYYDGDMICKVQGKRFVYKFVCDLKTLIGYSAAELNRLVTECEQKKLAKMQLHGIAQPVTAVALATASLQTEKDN
Summary of the method: as §1

ERG = biological target: T4, ERG (Homo sapiens, UniProt P11308 1-479); settings: protein: recombinant; tags: N-terminal GST; dsDNA, one strand shown
T4 sequence: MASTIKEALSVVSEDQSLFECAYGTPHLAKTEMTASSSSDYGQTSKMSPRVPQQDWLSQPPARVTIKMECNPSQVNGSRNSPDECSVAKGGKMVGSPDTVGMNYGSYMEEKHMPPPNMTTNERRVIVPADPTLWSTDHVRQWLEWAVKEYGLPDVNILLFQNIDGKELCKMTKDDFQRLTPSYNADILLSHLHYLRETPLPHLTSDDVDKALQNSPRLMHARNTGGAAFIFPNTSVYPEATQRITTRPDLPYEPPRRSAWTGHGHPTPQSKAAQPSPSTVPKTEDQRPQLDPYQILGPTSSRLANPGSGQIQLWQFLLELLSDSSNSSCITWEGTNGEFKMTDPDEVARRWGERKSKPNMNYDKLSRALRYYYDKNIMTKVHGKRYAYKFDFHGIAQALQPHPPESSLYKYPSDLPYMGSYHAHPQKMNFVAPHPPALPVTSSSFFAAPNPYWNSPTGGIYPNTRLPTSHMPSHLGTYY
Summary of the method: as §1

ELF1 = ELF1 (Homo sapiens, UniProt P32519 1-619); settings: protein: recombinant; tags: N-terminal GST; dsDNA, one strand shown
Summary of the method: as §1

EHF = biological target: T5, EHF (Homo sapiens, UniProt Q9NZC4 1-300); settings: protein: recombinant; tags: N-terminal GST; dsDNA, one strand shown
T5 sequence: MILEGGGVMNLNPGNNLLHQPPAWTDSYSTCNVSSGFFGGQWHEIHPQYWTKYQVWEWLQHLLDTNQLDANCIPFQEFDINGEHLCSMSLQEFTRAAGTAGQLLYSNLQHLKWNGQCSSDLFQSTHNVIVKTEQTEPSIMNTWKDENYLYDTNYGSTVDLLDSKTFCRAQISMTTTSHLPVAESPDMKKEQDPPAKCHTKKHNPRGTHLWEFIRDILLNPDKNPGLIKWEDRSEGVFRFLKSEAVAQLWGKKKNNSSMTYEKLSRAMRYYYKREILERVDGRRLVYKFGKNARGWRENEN
Summary of the method: as §1

SPIB = SPIB (Homo sapiens, UniProt Q01892 1-262); settings: protein: recombinant; tags: N-terminal GST; dsDNA, one strand shown
Summary of the method: as §1

ELK3 = biological target: T6, ELK3 (Homo sapiens, UniProt P41970 1-407); settings: protein: recombinant; tags: N-terminal GST; dsDNA, one strand shown
T6 sequence: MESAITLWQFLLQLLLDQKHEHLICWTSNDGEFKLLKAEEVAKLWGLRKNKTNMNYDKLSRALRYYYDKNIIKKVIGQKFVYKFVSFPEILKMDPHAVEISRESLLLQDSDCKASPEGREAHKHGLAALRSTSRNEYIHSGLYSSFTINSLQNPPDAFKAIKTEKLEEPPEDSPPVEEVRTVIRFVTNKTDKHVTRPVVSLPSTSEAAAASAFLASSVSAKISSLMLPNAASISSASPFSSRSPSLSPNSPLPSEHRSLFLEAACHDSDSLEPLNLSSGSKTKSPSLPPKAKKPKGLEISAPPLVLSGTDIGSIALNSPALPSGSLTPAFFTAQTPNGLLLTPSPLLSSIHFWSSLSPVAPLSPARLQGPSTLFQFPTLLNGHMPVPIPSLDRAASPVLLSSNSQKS
Summary of the method: as §1

FEV = biological target: T7, FEV (Homo sapiens, UniProt Q99581 1-238); settings: protein: recombinant; tags: N-terminal GST; dsDNA, one strand shown
T7 sequence: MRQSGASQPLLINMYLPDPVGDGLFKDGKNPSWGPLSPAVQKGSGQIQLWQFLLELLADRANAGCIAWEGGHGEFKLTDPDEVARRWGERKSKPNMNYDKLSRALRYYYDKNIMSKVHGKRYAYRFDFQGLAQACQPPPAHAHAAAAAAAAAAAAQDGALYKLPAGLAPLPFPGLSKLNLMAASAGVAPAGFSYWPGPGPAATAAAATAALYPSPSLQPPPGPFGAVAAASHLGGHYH
Summary of the method: as §1

ETV5 = ETV5 (Homo sapiens, UniProt P41161 1-510); settings: protein: recombinant; tags: N-terminal GST; dsDNA, one strand shown
Summary of the method: as §1

HSF1 = HSF1 (Homo sapiens, UniProt Q00613 1-529); settings: protein: recombinant; tags: N-terminal GST; chain copies: 3; dsDNA, one strand shown
Summary of the method: as §1

SPIC = biological target: T8, SPIC (Homo sapiens, UniProt Q8N5J4 1-248); settings: protein: recombinant; tags: N-terminal GST; dsDNA, one strand shown
T8 sequence: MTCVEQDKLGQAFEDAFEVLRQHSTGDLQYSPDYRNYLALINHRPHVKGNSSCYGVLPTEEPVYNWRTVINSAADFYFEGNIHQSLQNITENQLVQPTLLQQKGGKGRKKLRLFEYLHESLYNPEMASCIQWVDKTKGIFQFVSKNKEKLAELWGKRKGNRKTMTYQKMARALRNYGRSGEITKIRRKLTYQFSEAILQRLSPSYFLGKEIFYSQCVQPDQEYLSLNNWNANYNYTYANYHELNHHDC
Summary of the method: as §1

ELF4 = ELF4 (Homo sapiens, UniProt Q99607 1-663); settings: protein: recombinant; tags: N-terminal GST; dsDNA, one strand shown
Summary of the method: as §1

ELK4 = biological target: T9, ELK4 (Homo sapiens, UniProt P28324-2 1-405); settings: protein: recombinant; tags: N-terminal GST; dsDNA, one strand shown
T9 sequence: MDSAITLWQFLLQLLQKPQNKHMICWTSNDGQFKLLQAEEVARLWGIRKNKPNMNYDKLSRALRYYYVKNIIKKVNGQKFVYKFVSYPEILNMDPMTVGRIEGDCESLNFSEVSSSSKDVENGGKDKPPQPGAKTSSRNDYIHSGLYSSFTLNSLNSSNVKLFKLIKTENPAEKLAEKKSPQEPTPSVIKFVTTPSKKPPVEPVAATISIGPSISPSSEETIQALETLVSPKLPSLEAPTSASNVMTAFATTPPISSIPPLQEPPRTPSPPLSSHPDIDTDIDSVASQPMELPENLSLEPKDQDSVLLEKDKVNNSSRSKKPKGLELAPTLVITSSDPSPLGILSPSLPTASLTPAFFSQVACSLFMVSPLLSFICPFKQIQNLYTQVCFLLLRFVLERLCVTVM
Summary of the method: as §1

ETV2 = biological target: T10, ETV2 (Homo sapiens, UniProt O00321 1-342); settings: protein: recombinant; tags: N-terminal GST; dsDNA, one strand shown
T10 sequence: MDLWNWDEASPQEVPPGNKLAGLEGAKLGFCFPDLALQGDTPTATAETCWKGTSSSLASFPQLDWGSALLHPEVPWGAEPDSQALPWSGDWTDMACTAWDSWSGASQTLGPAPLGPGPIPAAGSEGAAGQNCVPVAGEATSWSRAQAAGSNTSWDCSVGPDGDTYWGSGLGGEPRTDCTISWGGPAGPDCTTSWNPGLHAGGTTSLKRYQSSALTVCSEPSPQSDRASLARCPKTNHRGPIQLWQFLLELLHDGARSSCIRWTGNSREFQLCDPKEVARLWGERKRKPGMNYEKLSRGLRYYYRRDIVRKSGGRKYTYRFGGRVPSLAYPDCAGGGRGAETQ
Summary of the method: as §1

ELF3 = biological target: T11, ELF3 (Homo sapiens, UniProt P78545 1-371); settings: protein: recombinant; tags: N-terminal GST; dsDNA, one strand shown
T11 sequence: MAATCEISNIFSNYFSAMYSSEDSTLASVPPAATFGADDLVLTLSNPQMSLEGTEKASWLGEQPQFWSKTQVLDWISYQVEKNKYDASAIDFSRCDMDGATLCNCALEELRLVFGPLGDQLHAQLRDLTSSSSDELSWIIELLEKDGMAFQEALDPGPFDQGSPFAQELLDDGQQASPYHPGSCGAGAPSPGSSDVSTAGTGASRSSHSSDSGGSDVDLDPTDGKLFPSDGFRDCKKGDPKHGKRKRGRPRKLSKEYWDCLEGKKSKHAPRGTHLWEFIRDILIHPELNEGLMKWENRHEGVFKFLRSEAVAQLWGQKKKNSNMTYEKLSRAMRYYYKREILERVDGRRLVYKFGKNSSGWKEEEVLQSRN
Summary of the method: as §1

CRX = CRX (Homo sapiens, UniProt O43186 1-299); settings: protein: recombinant; tags: N-terminal GST; dsDNA, one strand shown
Summary of the method: as §1

ETV1 = ETV1 (Homo sapiens, UniProt P50549 1-477); settings: protein: recombinant; tags: N-terminal GST; dsDNA, one strand shown
Summary of the method: as §1

ELF1, sequence (P32519 whole entry): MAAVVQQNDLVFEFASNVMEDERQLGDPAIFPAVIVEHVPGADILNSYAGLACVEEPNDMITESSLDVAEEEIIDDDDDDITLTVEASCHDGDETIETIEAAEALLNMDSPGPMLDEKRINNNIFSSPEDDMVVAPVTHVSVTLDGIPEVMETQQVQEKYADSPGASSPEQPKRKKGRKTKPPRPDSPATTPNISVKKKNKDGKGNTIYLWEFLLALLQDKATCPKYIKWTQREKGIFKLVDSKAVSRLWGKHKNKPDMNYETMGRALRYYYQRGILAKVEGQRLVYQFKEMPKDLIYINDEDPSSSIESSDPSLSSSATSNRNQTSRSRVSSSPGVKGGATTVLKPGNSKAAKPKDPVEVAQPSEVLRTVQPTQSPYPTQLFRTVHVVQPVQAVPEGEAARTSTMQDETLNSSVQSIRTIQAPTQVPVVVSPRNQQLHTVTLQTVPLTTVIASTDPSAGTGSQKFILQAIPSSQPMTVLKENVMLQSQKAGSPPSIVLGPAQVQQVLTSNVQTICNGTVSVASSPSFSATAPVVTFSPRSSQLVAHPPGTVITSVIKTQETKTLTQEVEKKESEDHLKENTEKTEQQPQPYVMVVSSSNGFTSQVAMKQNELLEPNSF
ETV5, sequence (P41161 whole entry): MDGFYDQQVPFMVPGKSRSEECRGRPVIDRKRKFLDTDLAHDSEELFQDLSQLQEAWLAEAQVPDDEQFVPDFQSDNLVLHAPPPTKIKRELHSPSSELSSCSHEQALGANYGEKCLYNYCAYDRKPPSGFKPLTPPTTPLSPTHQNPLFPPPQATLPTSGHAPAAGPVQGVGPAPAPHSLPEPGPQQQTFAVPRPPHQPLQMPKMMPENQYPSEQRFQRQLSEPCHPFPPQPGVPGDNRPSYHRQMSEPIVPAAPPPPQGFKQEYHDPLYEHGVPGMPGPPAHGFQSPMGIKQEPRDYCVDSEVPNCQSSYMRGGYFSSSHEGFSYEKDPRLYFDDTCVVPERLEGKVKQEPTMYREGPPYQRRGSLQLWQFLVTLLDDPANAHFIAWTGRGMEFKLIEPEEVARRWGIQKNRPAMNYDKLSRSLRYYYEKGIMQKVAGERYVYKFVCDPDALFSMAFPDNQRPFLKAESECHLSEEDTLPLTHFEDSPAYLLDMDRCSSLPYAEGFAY
HSF1, sequence (Q00613 whole entry): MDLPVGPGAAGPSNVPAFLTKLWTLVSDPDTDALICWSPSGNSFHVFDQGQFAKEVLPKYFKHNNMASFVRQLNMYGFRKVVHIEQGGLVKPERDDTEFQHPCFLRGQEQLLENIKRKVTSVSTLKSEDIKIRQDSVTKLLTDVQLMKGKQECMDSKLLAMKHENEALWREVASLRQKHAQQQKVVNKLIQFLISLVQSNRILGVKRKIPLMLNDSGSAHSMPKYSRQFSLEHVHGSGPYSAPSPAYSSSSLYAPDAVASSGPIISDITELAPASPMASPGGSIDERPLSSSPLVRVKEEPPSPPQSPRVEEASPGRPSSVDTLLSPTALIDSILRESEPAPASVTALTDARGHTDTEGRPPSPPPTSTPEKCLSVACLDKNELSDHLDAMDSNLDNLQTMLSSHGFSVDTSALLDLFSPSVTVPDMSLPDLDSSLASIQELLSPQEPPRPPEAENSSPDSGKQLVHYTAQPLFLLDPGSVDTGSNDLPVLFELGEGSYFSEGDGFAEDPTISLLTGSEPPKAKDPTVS
CRX, sequence (O43186 whole entry): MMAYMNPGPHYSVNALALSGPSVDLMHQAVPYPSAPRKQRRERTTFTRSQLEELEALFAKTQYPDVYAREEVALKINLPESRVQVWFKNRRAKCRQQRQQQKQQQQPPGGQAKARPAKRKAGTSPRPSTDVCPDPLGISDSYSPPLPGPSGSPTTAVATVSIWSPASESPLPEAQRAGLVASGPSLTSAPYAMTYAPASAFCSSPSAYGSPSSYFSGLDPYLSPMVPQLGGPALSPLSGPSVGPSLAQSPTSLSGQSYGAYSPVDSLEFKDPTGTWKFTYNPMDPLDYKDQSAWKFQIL
ETV1, sequence (P50549 whole entry): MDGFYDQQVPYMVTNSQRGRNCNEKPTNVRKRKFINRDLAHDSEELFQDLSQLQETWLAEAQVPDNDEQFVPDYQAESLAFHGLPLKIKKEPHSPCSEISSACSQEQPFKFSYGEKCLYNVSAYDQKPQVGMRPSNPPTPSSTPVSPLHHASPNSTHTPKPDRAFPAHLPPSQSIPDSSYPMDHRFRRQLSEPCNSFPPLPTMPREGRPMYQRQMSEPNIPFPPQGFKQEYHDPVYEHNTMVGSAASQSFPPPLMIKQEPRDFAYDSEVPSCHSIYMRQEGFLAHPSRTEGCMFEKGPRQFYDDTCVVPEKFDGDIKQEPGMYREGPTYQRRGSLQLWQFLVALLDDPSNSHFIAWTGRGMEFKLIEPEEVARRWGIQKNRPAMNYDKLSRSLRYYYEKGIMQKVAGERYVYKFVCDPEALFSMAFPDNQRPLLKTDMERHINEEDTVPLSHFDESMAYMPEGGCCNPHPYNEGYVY
ELF4, sequence (Q99607 whole entry): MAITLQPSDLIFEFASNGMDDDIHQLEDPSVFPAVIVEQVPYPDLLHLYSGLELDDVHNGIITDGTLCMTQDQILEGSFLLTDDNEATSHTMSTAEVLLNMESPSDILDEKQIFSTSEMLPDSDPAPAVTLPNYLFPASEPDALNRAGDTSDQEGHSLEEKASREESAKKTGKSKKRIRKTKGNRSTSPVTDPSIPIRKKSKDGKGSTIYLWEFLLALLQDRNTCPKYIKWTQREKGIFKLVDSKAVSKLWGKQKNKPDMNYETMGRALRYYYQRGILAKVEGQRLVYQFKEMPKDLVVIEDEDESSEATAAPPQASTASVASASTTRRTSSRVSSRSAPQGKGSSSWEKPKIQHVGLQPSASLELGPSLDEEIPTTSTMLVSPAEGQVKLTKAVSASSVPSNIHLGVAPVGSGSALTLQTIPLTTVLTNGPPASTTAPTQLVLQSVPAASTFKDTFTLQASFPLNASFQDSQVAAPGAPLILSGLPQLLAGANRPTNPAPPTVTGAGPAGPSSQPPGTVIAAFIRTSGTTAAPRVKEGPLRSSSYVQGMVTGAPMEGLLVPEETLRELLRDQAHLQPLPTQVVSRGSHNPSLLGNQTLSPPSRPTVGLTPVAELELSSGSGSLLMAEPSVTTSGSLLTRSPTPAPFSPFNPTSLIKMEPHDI
SPIB, sequence (Q01892 whole entry): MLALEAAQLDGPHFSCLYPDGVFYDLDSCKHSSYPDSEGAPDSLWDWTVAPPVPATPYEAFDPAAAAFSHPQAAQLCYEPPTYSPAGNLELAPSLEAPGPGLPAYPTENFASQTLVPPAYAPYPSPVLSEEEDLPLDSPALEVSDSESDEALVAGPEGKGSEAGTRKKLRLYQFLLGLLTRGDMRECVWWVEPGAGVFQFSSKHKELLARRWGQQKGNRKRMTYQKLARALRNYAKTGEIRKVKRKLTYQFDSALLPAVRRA

## ATCTGA
FLI1
  binding signal: 1.08 fold enrichment (6-mer frequency, TF over GST control)
ELK1
  binding signal: 1.08 fold enrichment (6-mer frequency, TF over GST control)
GABPA
  binding signal: 1.21 fold enrichment (6-mer frequency, TF over GST control)
ERG
  binding signal: 1.07 fold enrichment (6-mer frequency, TF over GST control)
ELF1
  binding signal: 1.16 fold enrichment (6-mer frequency, TF over GST control)
EHF
  binding signal: 1.17 fold enrichment (6-mer frequency, TF over GST control)
SPIB
  binding signal: 1.17 fold enrichment (6-mer frequency, TF over GST control)
ELK3
  binding signal: 1.2 fold enrichment (6-mer frequency, TF over GST control)
FEV
  binding signal: 1.1 fold enrichment (6-mer frequency, TF over GST control)
ETV5
  binding signal: 1.07 fold enrichment (6-mer frequency, TF over GST control)
HSF1
  binding signal: 1.16 fold enrichment (6-mer frequency, TF over GST control)
SPIC
  binding signal: 1.21 fold enrichment (6-mer frequency, TF over GST control)
ELF4
  binding signal: 1.09 fold enrichment (6-mer frequency, TF over GST control)
ELK4
  binding signal: 1.2 fold enrichment (6-mer frequency, TF over GST control)
ETV2
  binding signal: 1.01 fold enrichment (6-mer frequency, TF over GST control)
ELF3
  binding signal: 1.12 fold enrichment (6-mer frequency, TF over GST control)
CRX
  binding signal: 1.4 fold enrichment (6-mer frequency, TF over GST control)
ETV1
  binding signal: 1.24 fold enrichment (6-mer frequency, TF over GST control)
